Experimental findings from PubChem BioAssay (Tox21) are described below.

SMILES strings stand for the structures. A number with no mark means an inactive call. Active and inactive are the calls of the source. Calls come from the whole dose curve; as a rule, active = well fitted inhibition curve with a large enough effect in the repeat runs (not every such curve was filed as active); inconclusive = weak or mixed curves; inactive = flat fitted curve, though single readings scatter.
% is set by controls: 0 for no effect and ±100 for the full control effect; potency is the fitted concentration of half-maximal effect.

Sequence of Thyrotropin-releasing hormone receptor (Homo sapiens) (P34981 whole entry, looked up): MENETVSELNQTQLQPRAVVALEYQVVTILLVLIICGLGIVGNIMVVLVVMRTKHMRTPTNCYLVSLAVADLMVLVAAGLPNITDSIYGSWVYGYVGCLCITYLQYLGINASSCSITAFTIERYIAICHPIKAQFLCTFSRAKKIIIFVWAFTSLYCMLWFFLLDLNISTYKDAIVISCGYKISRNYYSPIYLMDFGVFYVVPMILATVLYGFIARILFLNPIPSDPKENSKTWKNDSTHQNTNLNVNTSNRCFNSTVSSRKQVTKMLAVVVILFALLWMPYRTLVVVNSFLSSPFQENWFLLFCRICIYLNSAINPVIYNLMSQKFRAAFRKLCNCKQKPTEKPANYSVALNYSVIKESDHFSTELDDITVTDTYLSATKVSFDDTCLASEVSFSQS

In the assay the target is Thyrotropin-releasing hormone receptor (Homo sapiens) (UniProt P34981). The assay is described as follows: qHTS assay to identify small molecule antagonists of the thyrotropin-releasing hormone receptor (TRHR) signaling pathway (AID 1346877). The note with it: TRHR-HEK293, TRH-induced calcium fluorescence, antagonist mode; series mostly up to 51.3 µM; activity, negative = inhibition: at the top concentration. From the text:
National Center for Advancing Translational Sciences [NCATS]
NIH Chemical Genomics Center [NCGC]
U.S. Environmental Protection Agency [EPA]
National Institutes of Environmental Health Sciences [NIEHS]
National Toxicology Program [NTP]
U.S. Food and Drug Administration [FDA]
Thyrotropin-releasing hormone (TRH) receptor (TRHR) is a G-protein-coupled receptor which binds the tripeptide thyrotropin releasing hormone. TRHR is found in the brain and, when bound by TRH, acts (through phospholipase C) to increase intracellular inositol trisphosphate. It plays a crucial role in the anterior pituitary where it controls the synthesis and secretion of thyroid stimulating hormone and prolactin. The TRHR-Hek293 assay is a cell-based assay, and it has the potential to screen G protein-coupled receptors. A compound/drug can either activate (agonist) or suppress (antagonist) GPCRs that can be monitored by levels of intracellular calcium. In this assay, the Tox21 10K compound library was screened to identify potential TRHR antagonists.
Tox21 Assay Protocol Summary:
The TRHR-Hek293 cells were dispensed at 1500cells/4uL/well in 1536-well black-clear bottom plates using a Multidrop dispenser. After the assay plates were incubated at a 37 C/5% CO2 incubator for 18 hours, 4 uL of Dye-Loading Solution was added to each well. The plates were incubated at 37 C for 2 hours. For agonist mode, 23 nL of compounds dissolved in DMSO, positive controls or DMSO only was transferred to the assay plate by a pin tool. The fluorescence intensity in the plates was measured using FDSS 7000EX kinetic plate reader for 3 min at 1 sec intervals. For antagonist mode, 23 nL of compounds dissolved in DMSO, positive controls or DMSO only was transferred to the assay plate by a pin tool. After 5 min incubation at room temperature, 1 uL of TRH was added on the top of the cell/compound mixtures to achieve a final agonist concentration of 1 nM. The fluorescence intensity in the plates was measured using FDSS 7000EX kinetic plate reader for 3 min at 1 sec intervals. Each test compound was measured at 15 concentrations and in triplicates.
On the technique in general: qHTS replaces the single test concentration by a dilution series.
Take `CC1(C)C(/C=C(\Cl)C(F)(F)F)C1C(=O)OC(C#N)c1cccc(Oc2ccccc2)c1` (stereo not given): the “activity, negative = inhibition” value is -2.65%.

Turning to `Clc1ccc(-c2ccccc2)cc1`, the “activity, negative = inhibition” value was -16.9%. The same measure, in the same setting: to `O=C(CCl)Nc1ccccc1` belongs 0.254%. `CC(C)(C)OO`: the “activity, negative = inhibition” value is -4.66%. `BrC(Br)C(Br)(Br)Br`: the Potency was 34 µM (active). Regarding `Clc1ccc(C(c2ccc(Cl)cc2)C(Cl)(Cl)Cl)cc1`, the Potency result is “inactive”. In the case of `SCc1ccco1`, the “activity, negative = inhibition” value was 11.9%. The same measure, in the same setting: to `CCc1nn(C)c(C(=O)NCc2ccc(C(C)(C)C)cc2)c1Cl` belongs -12.2%; to `NC(=O)c1ccc(N)nc1`, 5.34%; to `CCSC(C)CC1CC(=O)C(/C(CC)=N/OC/C=C/Cl)=C(O)C1` (stereo not given), 3.67% [at 23.6 µM]. On the same count and under the same terms, with `CC(Cl)CN(C)C` (stereo not given) the figure was -18.1%. Regarding `N#CC(Cl)Cl`, the “activity, negative = inhibition” value is 3.19%.

With `CSCCCN=C=S`, the “activity, negative = inhibition” value is -13.2%.

As for `Clc1ccc(C(Cl)(Cl)Cl)c(Cl)c1`, the “activity, negative = inhibition” value is -5.37%. With `CC(C)(C)C(O)C(Oc1ccc(-c2ccccc2)cc1)n1cncn1` (stereo not given), the “activity, negative = inhibition” value is -19.6%. The same measure, in the same setting: to `Nc1ccccc1C(=O)OC/C=C/c1ccccc1` belongs -4.61%; to `O=C(O)c1cc[c]([Hg][Cl])cc1`, 3.46%. Take `C[C@H]1O[C@@H](O[C@H]2[C@@H](O)C[C@H](O[C@H]3[C@@H](O)C[C@H](O[C@H]4CC[C@@]5(C)[C@H](CC[C@@H]6[C@@H]5CC[C@]5(C)[C@@H](C7=CC(=O)OC7)CC[C@]65O)C4)O[C@@H]3C)O[C@@H]2C)C[C@H](O)[C@@H]1O`: the Potency entry is “inactive”.

On to `CCOC(=O)OC1=C(c2cc(C)ccc2C)C(=O)NC12CCC(OC)CC2` (stereo not given), for which the “activity, negative = inhibition” value is -5.42%. On the same count and under the same terms, with `COP(=S)(OC)Oc1cc(Cl)c(Br)cc1Cl` the figure was -8.31%. The same measure, in the same setting: to `ClC(Cl)=C(Cl)Cl` belongs 0.0036%; to `Cc1ccc(C(=O)Cl)cc1`, 1.31%. As to `COc1ccc(N)cc1N`, the Potency result was “inactive”. As for `CC(C)(C)c1ccc(CSc2cnn(C(C)(C)C)c(=O)c2Cl)cc1`, the “activity, negative = inhibition” value was 0.592%. As for `Fc1cccc(Cl)c1CCl`, the “activity, negative = inhibition” value is -3.08%. On the same count and under the same terms, to `FC(F)(F)c1cccc(C2=CCN(CCc3ccc4ccccc4c3)CC2)c1` belongs -0.982% [at 23.6 µM]. On the same count and under the same terms, with `FC(Cl)(Cl)Cl` the figure was 6.49%; with `COc1ccc(OC)c(C=O)c1`, -4.49%. Turning to `Cc1ccc(OP(=O)(Oc2ccccc2)Oc2ccccc2)cc1`, the “activity, negative = inhibition” value was -4.18%. The same measure, in the same setting: with `CN(CCCC(O)c1cccnc1)N=O` (stereo not given) the figure was 0.0951%.

With `CN(C)c1ccc(N=Nc2ccccc2)cc1`, the “activity, negative = inhibition” value is 0.225%. In the case of `CCCN(CCC)CCc1c[nH]c2ccccc12`, the “activity, negative = inhibition” value is 0.0268%. Still for that read-out and setting: to `Oc1ccc(C2(c3ccc(O)cc3)CCCCC2)cc1` belongs -16.2%; to `O=C(CBr)c1ccc(O)cc1`, 4.31%; to `O=[N+]([O-])c1ccc(Oc2ccc(C(F)(F)F)cc2[N+](=O)[O-])cc1`, -2.78%. On the same count and under the same terms, with `CCCCCCCCCCCCCCCCCCn1cc[n+](C)c1` the figure was -0.567%; with `CCN`, -2.28%. For `CC(C)CCCCCCCOP(=O)(Oc1ccccc1)Oc1ccccc1`, the “activity, negative = inhibition” value is 0.625%. Same read-out and setting: with `CC(C)(COCC1CO1)COCC1CO1` (stereo not given) the figure was -1.18%. On the same count and under the same terms, to `N#CCCSCCC#N` belongs 0.419%.
